Source: PubChem BioAssay AID1159580 (chemical genetic matrix, 2015)
“And” between values parts separate entries of the source, which are not always exact repeats. Identical values can stand only once. In all, about 5,500 compounds went through this assay and about 2,000 (36%) were called active. Roughly 18% stayed inconclusive and do not appear here. No stated cut-off is given here; in the data, active means normalized growth mostly below about 0.91 (no sharp cut-off); inconclusive means no clear call, values can overlap the other calls; inactive means mostly above about 0.92. The list shows a part of the results.

Assay: chemical genetic growth profiling, strain panel (AID 1159580);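 further: tested at 20 µM; growth read once vehicle control cultures reached saturation at 30 °C; 1 = growth at the plate median or of vehicle wells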
Settings: S. cerevisiae deletion strains, growth OD
[1] = locus YDR150W, strain NUM1, stronger effect = lower value
[2] = locus YGR078C, strain PAC10, stronger effect = lower value
[3] = locus YNL128W, strain TEP1, stronger effect = lower value
[4] = locus YNL322C, strain KRE1, stronger effect = lower value
[5] = locus YPL055C, strain LGE1, stronger effect = lower value
[6] = locus YPL241C, strain CIN2, stronger effect = lower value

Measured: normalized growth

CCCCC(=O)O[C@H]1CCC2C3CCc4cc(O)ccc4C3CC[C@@]21C (stereo partly specified)
inactive: locus YAL021C, strain ccr4, stronger effect = lower value 1.02 | locus YAL026C, strain drs2, stronger effect = lower value 1.02 | locus YAL030W, strain snc1, stronger effect = lower value 1.03 | locus YBL061C, strain skt5, stronger effect = lower value 1.01 | locus YBR009C, strain hhf1, stronger effect = lower value 0.988 | locus YBR021W, strain FUR4, stronger effect = lower value 0.99 | locus YBR023C, strain chs3, stronger effect = lower value 1.01 | locus YBR171W, strain sec66, stronger effect = lower value 1.03 | locus YBR229C, strain ROT2, stronger effect = lower value 0.943 | locus YBR231C, strain swc5, stronger effect = lower value 1.04 | locus YBR279W, strain paf1, stronger effect = lower value 1.01 | locus YCL011C, strain gbp2, stronger effect = lower value 1.01 | locus YCL016C, strain dcc1, stronger effect = lower value 0.979 | locus YCL029C, strain bik1, stronger effect = lower value 0.98 | locus YCL061C, strain MRC1, stronger effect = lower value 1.02 | locus YCL069W, strain vba3, stronger effect = lower value 1.01 | locus YCR088W, strain abp1, stronger effect = lower value 1.01 | locus YDL005C, strain med2, stronger effect = lower value 1.01 | locus YDL035C, strain GPR1, stronger effect = lower value 0.948 | locus YDL040C, strain nat1, stronger effect = lower value 1.02 | locus YDL074C, strain BRE1, stronger effect = lower value 0.926 | locus YDL101C, strain DUN1, stronger effect = lower value 0.98 | locus YDL134C, strain PPH21, stronger effect = lower value 0.954 | locus YDL185W, strain tfp1, stronger effect = lower value 0.988 | locus YDL192W, strain arf1, stronger effect = lower value 1 | locus YDR001C, strain nth1, stronger effect = lower value 1.01 | locus YDR069C, strain doa4, stronger effect = lower value 1.01 | locus YDR101C, strain arx1, stronger effect = lower value 0.953 | locus YDR137W, strain rgp1, stronger effect = lower value 0.973 | [1] 0.988 | locus YDR159W, strain sac3, stronger effect = lower value 0.953 | locus YDR162C, strain NBP2, stronger effect = lower value 0.919 | locus YDR195W, strain ref2 1.03 | locus YDR297W, strain sur2, stronger effect = lower value 1.03 | locus YDR318W, strain mcm21, stronger effect = lower value 0.996 | locus YDR334W, strain swr1, stronger effect = lower value 1.02 | locus YDR335W, strain msn5, stronger effect = lower value 1.02 | locus YDR388W, stronger effect = lower value 0.992 | locus YDR392W, strain spt3, stronger effect = lower value 0.804 | locus YDR502C, strain sam2, stronger effect = lower value 0.995 | locus YEL003W, strain gim4, stronger effect = lower value 1.02 | locus YEL037C, strain rad23, stronger effect = lower value 1.02 | locus YEL061C, strain CIN8 (second series), stronger effect = lower value 1.02 | locus YEL061C, strain CIN8, stronger effect = lower value 0.985 | locus YER015W, strain faa2, stronger effect = lower value 1 | locus YER016W, strain bim1, stronger effect = lower value 1 | locus YER110C, stronger effect = lower value 1.01 | locus YER111C, strain swi4, stronger effect = lower value 1.01 | locus YER155C, strain BEM2 (second series), stronger effect = lower value 1.03 | locus YER155C, strain BEM2, stronger effect = lower value 0.979 | locus YER167W, strain BCK2, stronger effect = lower value 0.979 | locus YFR010W, strain ubp6, stronger effect = lower value 1.04 | locus YGL078C, strain dbp3, stronger effect = lower value 1.01 | locus YGL086W, strain mad1, stronger effect = lower value 0.968 | locus YGL167C, strain pmr1, stronger effect = lower value 1.04 | locus YGL173C, strain kem1, stronger effect = lower value 1.01 | locus YGL227W, strain vid30, stronger effect = lower value 1.01 | locus YGL240W, strain doc1, stronger effect = lower value 1.04 | locus YGL248W, strain PDE1, stronger effect = lower value 0.976 | locus YGL253W, strain hxk2, stronger effect = lower value 0.997 | [2] 0.973 | locus YGR135W, strain pre9, stronger effect = lower value 1.07 | locus YGR252W, strain gcn5, stronger effect = lower value 1.1 | locus YHR013C, strain ard1, stronger effect = lower value 1.03 | locus YHR027C, strain rpn1, stronger effect = lower value 1.02 | locus YHR030C, strain SLT2, stronger effect = lower value 0.98 and 0.996 | locus YHR079C, strain IRE1 (second series), stronger effect = lower value 0.997 | locus YHR079C, strain IRE1, stronger effect = lower value 0.989 | locus YHR094C, strain hxt1, stronger effect = lower value 0.991 | locus YHR129C, strain ARP1, stronger effect = lower value 0.989 | locus YHR142W, strain chs7, stronger effect = lower value 1.01 | locus YHR200W, strain rpn10, stronger effect = lower value 0.998 | locus YIL066C, strain RNR3, stronger effect = lower value 0.961 | locus YIL073C, strain SPO22, stronger effect = lower value 1 | locus YIL125W, strain kgd1, stronger effect = lower value 0.998 | locus YIR030C, strain dcg1, stronger effect = lower value 1.01 | locus YJL092W, strain hpr5, stronger effect = lower value 1.01 | locus YJL095W, strain BCK1 (second series), stronger effect = lower value 1.02 | locus YJL095W, strain BCK1, stronger effect = lower value 0.926 and 0.996 | locus YJL115W, strain asf1, stronger effect = lower value 1.02 | locus YJL129C, strain trk1, stronger effect = lower value 0.996 | locus YJL134W, strain LCB3, stronger effect = lower value 0.982 | locus YJL154C, strain vps35, stronger effect = lower value 1.01 | locus YJL164C, strain tpk1, stronger effect = lower value 0.987 | locus YJL166W, strain qcr8, stronger effect = lower value 1.02 | locus YJL168C, strain set2, stronger effect = lower value 1 | locus YJL187C, strain SWE1 (second series), stronger effect = lower value 0.982 | locus YJL187C, strain SWE1, stronger effect = lower value 1.02 | locus YJR043C, strain POL32, stronger effect = lower value 0.955 | locus YJR066W, strain TOR1, stronger effect = lower value 0.916 | locus YKL009W, strain mrt4, stronger effect = lower value 0.95 | locus YKL068W, stronger effect = lower value 0.989 | locus YKL085W, strain MDH1 (second series), stronger effect = lower value 1.01 | locus YKL085W, strain MDH1, stronger effect = lower value 1.01 | locus YKL160W, strain elf1, stronger effect = lower value 1.01 | locus YKL190W, strain CNB1, stronger effect = lower value 0.992 | locus YKR001C, strain vps1, stronger effect = lower value 0.959 | locus YKR026C, strain gcn3, stronger effect = lower value 1.01 | locus YKR091W, strain srl3, stronger effect = lower value 1.01 | locus YLL001W, strain dnm1, stronger effect = lower value 1.02 | locus YLL026W, stronger effect = lower value 1.02 | locus YLL041C, strain sdh2, stronger effect = lower value 1.02 | locus YLR027C, strain aat2, stronger effect = lower value 1.03 | locus YLR039C, strain RIC1, stronger effect = lower value 0.848 | locus YLR058C, strain SHM2, stronger effect = lower value 0.96 | locus YLR102C, strain apc9, stronger effect = lower value 1.01 | locus YLR113W, strain HOG1, stronger effect = lower value 1.03 | locus YLR221C, strain rsa3, stronger effect = lower value 0.995 | locus YLR258W, strain gsy2, stronger effect = lower value 1 | locus YLR262C, strain YPT6 (second series), stronger effect = lower value 0.974 | locus YLR262C, strain YPT6, stronger effect = lower value 0.749 | locus YLR268W, strain sec22, stronger effect = lower value 0.982 | locus YLR320W, strain mms22, stronger effect = lower value 0.981 | locus YLR330W, strain CHS5, stronger effect = lower value 0.984 | locus YLR342W, strain FKS1 (second series), stronger effect = lower value 0.98 | locus YLR342W, strain FKS1, stronger effect = lower value 0.998 | locus YLR357W, strain rsc2, stronger effect = lower value 0.999 | locus YLR370C, strain arc18, stronger effect = lower value 1.03 | locus YLR371W, strain rom2, stronger effect = lower value 0.985 | locus YLR384C, strain iki3, stronger effect = lower value 1.02 | locus YLR418C, strain cdc73, stronger effect = lower value 1.02 | locus YML016C, strain PPZ1, stronger effect = lower value 0.979 | locus YML032C, strain rad52, stronger effect = lower value 0.987 | locus YML120C, strain ndi1, stronger effect = lower value 1.02 | locus YML124C, strain tub3, stronger effect = lower value 1 | locus YMR058W, strain fet3, stronger effect = lower value 1.02 | locus YMR078C, strain ctf18, stronger effect = lower value 1 | locus YMR125W, strain sto1, stronger effect = lower value 0.999 | locus YMR129W, stronger effect = lower value 1.01 | locus YMR205C, strain PFK2, stronger effect = lower value 0.985 | locus YMR223W, strain ubp8, stronger effect = lower value 1.04 | locus YMR231W, strain pep5, stronger effect = lower value 1.05 | locus YMR307W, strain GAS1, stronger effect = lower value 0.881 | locus YNL067W, strain RPL9B, stronger effect = lower value 0.982 | locus YNL071W, strain lat1, stronger effect = lower value 0.965 | [3] 0.982 | locus YNL183C, strain NPR1, stronger effect = lower value 0.983 | locus YNL209W, strain ssb2, stronger effect = lower value 1.02 | locus YNL233W, strain BNI4, stronger effect = lower value 0.986 | locus YNL248C, strain rpa49, stronger effect = lower value 1.01 | locus YNL250W, strain rad50, stronger effect = lower value 0.984 | locus YNL271C, strain bni1, stronger effect = lower value 1 | locus YNL298W, strain CLA4, stronger effect = lower value 1 | locus YNL307C, strain MCK1, stronger effect = lower value 1 | locus YNL322C, strain KRE1 (second series), stronger effect = lower value 1.01 | [4] 0.998 | locus YNR049C, strain mso1, stronger effect = lower value 1 | locus YNR052C, strain pop2, stronger effect = lower value 1.01 | locus YOL012C, strain htz1 1.24 | locus YOL147C, strain pex11, stronger effect = lower value 1.01 | locus YOR001W, strain rrp6, stronger effect = lower value 1.03 | locus YOR061W, strain CKA2, stronger effect = lower value 0.962 | locus YOR069W, strain VPS5, stronger effect = lower value 0.984 | locus YOR070C, strain gyp1, stronger effect = lower value 1.02 | locus YOR080W, strain dia2, stronger effect = lower value 1.03 | locus YOR083W, strain WHI5, stronger effect = lower value 1 | locus YOR106W, strain vam3, stronger effect = lower value 1.04 | locus YOR136W, strain idh2, stronger effect = lower value 1 | locus YOR144C, strain elg1, stronger effect = lower value 0.999 | locus YOR184W, strain ser1, stronger effect = lower value 0.969 | locus YOR231W, strain MKK1, stronger effect = lower value 1.04 | locus YOR265W, strain rbl2, stronger effect = lower value 1.02 | locus YOR270C, strain vph1, stronger effect = lower value 0.965 | locus YOR290C, strain snf2, stronger effect = lower value 0.988 | locus YOR316C, strain cot1, stronger effect = lower value 0.994 | locus YPL051W, strain arl3, stronger effect = lower value 1.01 | [5] 0.959 | locus YPL078C, strain atp4, stronger effect = lower value 1.03 | locus YPL106C, strain sse1, stronger effect = lower value 1 | locus YPL240C, strain hsp82, stronger effect = lower value 1.01 | [6] 0.975 | locus YPL256C, strain CLN2, stronger effect = lower value 1 | locus YPR119W, strain clb2, stronger effect = lower value 0.998 | locus YPR141C, strain kar3, stronger effect = lower value 0.997 | locus YPR163C, strain tif3, stronger effect = lower value 1.01 | locus YPR167C, strain met16, stronger effect = lower value 1 | strain wtn01, stronger effect = lower value 1.03

CC(=O)O[C@H]1C[C@@H]2CC[C@@H]3[C@H](CC[C@@]4(C)[C@H]3C[C@H]([N+]3(C)CCCCC3)[C@@H]4OC(C)=O)[C@@]2(C)C[C@@H]1[N+]1(C)CCCCC1
inactive: locus YAL040C, strain CLN3, stronger effect = lower value 0.985 | locus YCL061C, strain MRC1 (second series), stronger effect = lower value 0.988 | [1] 0.998 | locus YDR363W, strain ESC2, stronger effect = lower value 0.989 | locus YER002W, strain NOP16, stronger effect = lower value 1 | [2] 0.996 | [3] 1 | locus YNL175C, strain NOP13, stronger effect = lower value 1.03 | locus YNL197C, strain WHI3, stronger effect = lower value 0.998 | locus YNL224C, strain SQS1, stronger effect = lower value 0.984 | [4] 1.01 | locus YOR083W, strain WHI5 (second series), stronger effect = lower value 0.959 | [5] 0.98 | [6] 0.987
